Measured values as given in ChEMBL document CHEMBL3988442, “University of Dundee, Small-Polar-MMV Screening Library” (2021).
For some of these results: Potency and affinity values are given separately.

Assays:
Set-up in all cases: scale not given: direction of the effect not stated beside the values
[1] = target: Protein translocase subunit SecA (Escherichia coli (strain K12)) (UniProt P10408); test: Assay to Identify E. coli SecA ATPase Inhibitors; format: functional; details: 30 µM
[2] = target: T1, Ubiquitin-activating enzyme e1, putative (Leishmania donovani (strain BPK282A1)) (UniProt E9BSI1); test: Leishmania donovani Ubiquitin Activating Enzyme (LdE1); format: functional; details: 30 µM
T1 sequence (whole entry): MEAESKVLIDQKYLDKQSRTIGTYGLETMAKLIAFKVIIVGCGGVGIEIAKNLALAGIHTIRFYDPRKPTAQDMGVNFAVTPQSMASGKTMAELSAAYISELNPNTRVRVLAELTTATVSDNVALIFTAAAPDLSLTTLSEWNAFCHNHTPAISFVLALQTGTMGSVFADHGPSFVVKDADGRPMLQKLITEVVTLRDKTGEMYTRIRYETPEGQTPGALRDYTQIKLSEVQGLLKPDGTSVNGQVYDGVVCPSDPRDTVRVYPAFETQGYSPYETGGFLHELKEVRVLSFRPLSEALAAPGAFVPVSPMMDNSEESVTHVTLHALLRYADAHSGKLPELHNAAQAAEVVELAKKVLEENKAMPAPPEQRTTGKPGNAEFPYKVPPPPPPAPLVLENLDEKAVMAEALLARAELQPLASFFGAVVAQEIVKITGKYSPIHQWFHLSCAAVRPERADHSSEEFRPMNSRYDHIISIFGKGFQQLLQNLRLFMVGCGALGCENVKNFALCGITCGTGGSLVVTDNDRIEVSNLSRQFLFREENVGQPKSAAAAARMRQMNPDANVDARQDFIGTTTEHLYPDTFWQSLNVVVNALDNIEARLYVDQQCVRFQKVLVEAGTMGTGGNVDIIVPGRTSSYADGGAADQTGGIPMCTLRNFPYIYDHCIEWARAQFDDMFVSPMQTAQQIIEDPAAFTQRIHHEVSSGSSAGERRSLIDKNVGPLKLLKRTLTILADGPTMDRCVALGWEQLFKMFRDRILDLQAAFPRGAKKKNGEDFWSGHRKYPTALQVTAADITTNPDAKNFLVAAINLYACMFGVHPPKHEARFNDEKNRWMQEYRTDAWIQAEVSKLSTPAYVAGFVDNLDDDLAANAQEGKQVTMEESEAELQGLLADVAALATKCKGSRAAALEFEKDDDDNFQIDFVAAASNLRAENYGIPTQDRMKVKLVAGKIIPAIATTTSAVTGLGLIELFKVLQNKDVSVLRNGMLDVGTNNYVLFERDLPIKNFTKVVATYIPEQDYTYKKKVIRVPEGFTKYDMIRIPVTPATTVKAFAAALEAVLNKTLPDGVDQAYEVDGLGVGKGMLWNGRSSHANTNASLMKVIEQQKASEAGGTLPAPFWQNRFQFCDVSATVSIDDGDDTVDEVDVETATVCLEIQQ

[3] = target: AMP-activated protein kinase, AMPK (Homo sapiens) (UniProt P54646+O43741+P54619+Q9UGJ0+Q9Y478+Q13131+Q9UGI9); test: AMP-dependent Kinase enzyme assay. An in vitro enzyme assay that detects ADP turnover that is directly proportional to AMPK activity. This uses naive AMPK that is activated during the assay with MK-8722; format: functional; details: 30 µM
[4] = target: Sialic acid-binding Ig-like lectin 9 (Homo sapiens) (UniProt Q9Y336); test: Hs-Siglec9 ALPHAscreen SOP 20170721; details: 10 µM
Sequence of Sialic acid-binding Ig-like lectin 9 (Homo sapiens) (Q9Y336 whole entry): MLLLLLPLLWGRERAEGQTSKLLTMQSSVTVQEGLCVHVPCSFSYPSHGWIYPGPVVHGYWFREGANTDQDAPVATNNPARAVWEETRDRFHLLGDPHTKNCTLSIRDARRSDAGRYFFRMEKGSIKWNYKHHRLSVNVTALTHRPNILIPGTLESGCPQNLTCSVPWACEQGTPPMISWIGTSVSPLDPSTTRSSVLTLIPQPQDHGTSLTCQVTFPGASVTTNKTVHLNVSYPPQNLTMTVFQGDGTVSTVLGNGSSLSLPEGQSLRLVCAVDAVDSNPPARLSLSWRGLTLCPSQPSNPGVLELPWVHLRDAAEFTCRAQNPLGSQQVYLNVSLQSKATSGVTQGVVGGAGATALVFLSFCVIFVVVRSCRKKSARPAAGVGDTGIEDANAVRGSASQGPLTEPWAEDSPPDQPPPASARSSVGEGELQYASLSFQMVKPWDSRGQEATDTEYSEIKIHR

[5] = system: Trypanosoma cruzi; test: Trypanosoma cruzi phosphomannomutase and mannose-1-phosphate guanylyltransferase assay; format: functional; details: 10 µM
[6] = target: T2, Arginase-2, mitochondrial (Homo sapiens) (UniProt P78540); test: in vitro enzyme assay to detect the production of urea directly proportional to the activity of Arginase II; format: functional; details: 33.3 µM; also: in the data most compounds retested in dose-response had high values
T2 sequence (whole entry): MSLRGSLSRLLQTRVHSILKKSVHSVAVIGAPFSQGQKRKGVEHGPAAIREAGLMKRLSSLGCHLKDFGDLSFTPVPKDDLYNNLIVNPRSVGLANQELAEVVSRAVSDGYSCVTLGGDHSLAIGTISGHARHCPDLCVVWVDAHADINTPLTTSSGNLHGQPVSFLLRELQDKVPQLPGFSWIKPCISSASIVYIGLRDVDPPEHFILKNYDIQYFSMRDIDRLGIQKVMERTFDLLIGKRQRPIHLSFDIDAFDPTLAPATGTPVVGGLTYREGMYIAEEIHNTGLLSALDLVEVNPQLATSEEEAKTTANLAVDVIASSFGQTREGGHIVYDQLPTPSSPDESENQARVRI

[7] = target: T3, Proteasome subunit beta (Trypanosoma cruzi) (UniProt O96673); test: Trypanosoma cruzi proteasome chymotrypsin-like activity (TcProtChymo) assay.; also: in the data most compounds retested in dose-response had high values; format: functional; details: 9.37 µM
T3 sequence (whole entry): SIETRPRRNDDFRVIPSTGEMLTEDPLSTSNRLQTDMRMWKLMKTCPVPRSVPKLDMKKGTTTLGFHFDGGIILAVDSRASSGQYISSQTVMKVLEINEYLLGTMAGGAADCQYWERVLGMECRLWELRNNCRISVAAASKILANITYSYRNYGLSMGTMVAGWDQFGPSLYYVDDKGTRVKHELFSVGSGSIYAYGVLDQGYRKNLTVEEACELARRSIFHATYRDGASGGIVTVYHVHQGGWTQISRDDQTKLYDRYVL

[8] = organism: Homo sapiens; test: To identify inhibition of the IFN signalling (Jak-Stat) pathway via expression of an eGFP reporter gene under the control of an IFN-stimulated response element (ISRE) containing MxA promoter.; format: functional; details: 30 µM
[9] = target: T4, Tyrosyl-tRNA synthetase, putative (Trypanosoma cruzi (strain CL Brener)) (UniProt Q4DSP6); test: Trypanosoma cruzi tyrosyl tRNA synthetase (TcYRS) _High Tyrosine SOP; format: functional; details: 30 µM; also: in the data most compounds retested in dose-response had high values
T4 sequence (whole entry): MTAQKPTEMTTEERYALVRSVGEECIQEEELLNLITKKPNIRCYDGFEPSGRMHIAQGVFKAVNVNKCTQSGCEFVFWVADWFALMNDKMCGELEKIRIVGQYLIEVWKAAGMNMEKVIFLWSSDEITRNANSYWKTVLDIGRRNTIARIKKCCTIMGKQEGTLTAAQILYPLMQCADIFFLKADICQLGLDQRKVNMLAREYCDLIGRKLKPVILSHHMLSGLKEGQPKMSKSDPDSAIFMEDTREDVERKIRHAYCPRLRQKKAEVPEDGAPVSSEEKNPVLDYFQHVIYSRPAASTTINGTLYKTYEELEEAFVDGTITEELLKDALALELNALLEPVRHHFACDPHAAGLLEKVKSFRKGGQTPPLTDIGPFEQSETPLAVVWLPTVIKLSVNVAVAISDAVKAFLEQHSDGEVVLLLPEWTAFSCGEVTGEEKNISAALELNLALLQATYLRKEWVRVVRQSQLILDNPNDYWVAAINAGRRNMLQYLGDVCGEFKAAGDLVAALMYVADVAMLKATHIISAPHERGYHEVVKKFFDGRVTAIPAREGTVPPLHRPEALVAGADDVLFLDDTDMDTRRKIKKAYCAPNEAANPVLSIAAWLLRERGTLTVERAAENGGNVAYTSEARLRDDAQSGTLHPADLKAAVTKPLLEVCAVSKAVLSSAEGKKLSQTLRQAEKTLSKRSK

[10] = target: T4, Tyrosyl-tRNA synthetase, putative (Trypanosoma cruzi (strain CL Brener)); test: Trypanosoma cruzi tyrosyl tRNA synthetase (TcYRS) SOP; format: functional; details: 30 µM
[11] = target: Chromo domain-containing protein 1 (Saccharomyces cerevisiae (strain ATCC 204508 / S288c) (Baker's yeast)) (UniProt P32657); test: ScCHD-1 Enzyme Inhibition Assay; format: functional; details: 30 µM; also: in the data most compounds retested in dose-response had high values
Sequence of Chromo domain-containing protein 1 (Saccharomyces cerevisiae (strain ATCC 204508 / S288c) (Baker's yeast)) (P32657 whole entry, the tested form may be a part): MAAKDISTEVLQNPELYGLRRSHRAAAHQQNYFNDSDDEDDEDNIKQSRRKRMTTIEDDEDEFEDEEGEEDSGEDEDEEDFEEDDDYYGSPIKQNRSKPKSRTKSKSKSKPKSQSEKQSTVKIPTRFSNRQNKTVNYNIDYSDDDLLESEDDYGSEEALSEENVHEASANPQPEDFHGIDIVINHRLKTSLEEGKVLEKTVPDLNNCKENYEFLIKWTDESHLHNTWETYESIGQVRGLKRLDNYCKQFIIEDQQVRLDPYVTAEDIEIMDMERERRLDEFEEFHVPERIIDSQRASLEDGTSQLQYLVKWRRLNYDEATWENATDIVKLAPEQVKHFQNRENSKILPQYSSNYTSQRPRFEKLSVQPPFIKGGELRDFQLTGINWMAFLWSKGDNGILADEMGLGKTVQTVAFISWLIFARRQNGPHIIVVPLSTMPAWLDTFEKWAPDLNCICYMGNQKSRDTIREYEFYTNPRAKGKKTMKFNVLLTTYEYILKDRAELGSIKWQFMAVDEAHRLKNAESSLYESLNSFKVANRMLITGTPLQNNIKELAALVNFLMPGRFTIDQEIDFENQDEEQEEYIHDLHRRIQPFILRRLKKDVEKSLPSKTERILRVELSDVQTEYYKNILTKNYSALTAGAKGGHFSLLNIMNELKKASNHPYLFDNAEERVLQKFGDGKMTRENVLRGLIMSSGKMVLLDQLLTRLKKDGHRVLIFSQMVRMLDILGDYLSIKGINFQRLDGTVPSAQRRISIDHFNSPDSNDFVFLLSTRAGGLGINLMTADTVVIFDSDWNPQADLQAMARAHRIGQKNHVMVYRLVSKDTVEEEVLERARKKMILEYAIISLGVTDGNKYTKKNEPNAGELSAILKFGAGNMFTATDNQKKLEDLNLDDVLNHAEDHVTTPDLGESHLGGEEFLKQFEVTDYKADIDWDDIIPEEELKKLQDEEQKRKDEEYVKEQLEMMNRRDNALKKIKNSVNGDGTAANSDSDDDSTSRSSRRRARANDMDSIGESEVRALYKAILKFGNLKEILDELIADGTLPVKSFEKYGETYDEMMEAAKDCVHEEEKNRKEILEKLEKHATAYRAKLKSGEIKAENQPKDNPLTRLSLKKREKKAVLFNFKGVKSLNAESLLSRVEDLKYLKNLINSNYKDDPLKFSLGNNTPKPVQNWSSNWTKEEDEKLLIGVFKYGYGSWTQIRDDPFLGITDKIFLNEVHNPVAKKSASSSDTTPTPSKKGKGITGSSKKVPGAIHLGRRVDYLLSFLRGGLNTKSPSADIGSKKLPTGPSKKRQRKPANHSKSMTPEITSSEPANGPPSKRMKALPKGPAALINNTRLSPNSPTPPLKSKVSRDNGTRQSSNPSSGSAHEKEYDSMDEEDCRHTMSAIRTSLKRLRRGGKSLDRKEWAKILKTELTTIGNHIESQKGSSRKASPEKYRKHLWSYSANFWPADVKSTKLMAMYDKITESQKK

Sequence of Protein translocase subunit SecA (Escherichia coli (strain K12)) (P10408 whole entry): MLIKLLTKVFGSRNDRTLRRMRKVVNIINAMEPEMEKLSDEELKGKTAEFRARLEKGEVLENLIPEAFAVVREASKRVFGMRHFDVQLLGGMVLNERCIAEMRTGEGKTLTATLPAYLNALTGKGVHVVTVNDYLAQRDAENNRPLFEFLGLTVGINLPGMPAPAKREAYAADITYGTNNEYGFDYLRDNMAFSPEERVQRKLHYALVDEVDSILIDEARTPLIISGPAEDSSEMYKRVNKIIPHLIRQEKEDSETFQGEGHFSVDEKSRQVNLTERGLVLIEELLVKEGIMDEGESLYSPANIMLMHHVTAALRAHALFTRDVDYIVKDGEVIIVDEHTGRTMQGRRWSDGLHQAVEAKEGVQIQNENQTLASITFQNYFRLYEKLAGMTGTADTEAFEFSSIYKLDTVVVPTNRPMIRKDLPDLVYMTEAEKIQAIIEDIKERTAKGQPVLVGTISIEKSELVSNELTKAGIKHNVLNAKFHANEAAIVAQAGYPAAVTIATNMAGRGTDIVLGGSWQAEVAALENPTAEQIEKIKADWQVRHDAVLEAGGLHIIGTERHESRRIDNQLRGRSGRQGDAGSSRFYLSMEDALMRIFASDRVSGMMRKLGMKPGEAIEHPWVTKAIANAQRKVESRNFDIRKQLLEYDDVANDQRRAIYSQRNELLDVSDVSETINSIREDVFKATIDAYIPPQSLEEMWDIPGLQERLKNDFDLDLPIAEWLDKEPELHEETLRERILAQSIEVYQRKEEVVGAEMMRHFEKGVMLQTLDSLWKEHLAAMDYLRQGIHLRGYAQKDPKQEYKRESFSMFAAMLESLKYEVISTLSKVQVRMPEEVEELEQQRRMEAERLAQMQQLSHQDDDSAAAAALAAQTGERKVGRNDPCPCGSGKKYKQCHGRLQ

CN(C)Cc1nnc(C2CCN(c3nccc(N)n3)CC2)n1C1CC1
Percent Effect [1]: -4.19%
Percent Effect [2]: 1.39%
Percent Effect [3]: -3.33%
Percent Effect [4]: -0.797%
Percent Effect [5]: 1.26%
Percent Effect [6]: 0.442%
Percent Effect [7]: 8.42%
Percent Effect [8]: -31.4%
Percent Effect [9]: 5.26%
Percent Effect [10]: 5.13%
Percent Effect [11]: -3.78%

CC(C)N(CC(N)=O)Cc1csc(Cc2ccccc2)n1
Percent Effect [1]: -3.88%
Percent Effect [2]: 12.7%
Percent Effect [3]: 0.223%
Percent Effect [4]: -4.46%
Percent Effect [5]: -6.7%
Percent Effect [6]: 0%
Percent Effect [7]: 5.82%
Percent Effect [8]: 41.7%
Percent Effect [9]: -1.48%
Percent Effect [10]: 11.4%
Percent Effect [11]: -6.32%

COCC(=O)N1CCCC2(CCN(c3ccsc3)C2=O)C1 (stereo unspecified)
Percent Effect [1]: -5.59%
Percent Effect [2]: 2.67%
Percent Effect [3]: 5.83%
Percent Effect [4]: -0.603%
Percent Effect [5]: -1.18%
Percent Effect [6]: -0.699%
Percent Effect [7]: -5.73%
Percent Effect [8]: 26.1%
Percent Effect [9]: 0%
Percent Effect [10]: -1.28%
Percent Effect [11]: 4.35%

Cc1nc(C2CCCN(C(=O)c3cccc(S(C)(=O)=O)c3)C2)no1 (stereo unspecified)
Percent Effect [1]: -1.36%
Percent Effect [2]: -1.27%
Percent Effect [3]: 5.98%
Percent Effect [4]: 4.04%
Percent Effect [5]: -1.95%
Percent Effect [6]: 7.96%
Percent Effect [7]: 12.3%
Percent Effect [8]: -20.9%
Percent Effect [9]: 0%
Percent Effect [10]: 0%
Percent Effect [11]: 3.1%

Cc1ccc(CN(Cc2ccccn2)C2CC(C)(C)NC(C)(C)C2)s1
Percent Effect [1]: -1.39%
Percent Effect [2]: -4.05%
Percent Effect [3]: 8.17%
Percent Effect [4]: 7.72%
Percent Effect [5]: -3.95%
Percent Effect [6]: -0.232%
Percent Effect [7]: 8.27%
Percent Effect [8]: 5.16%
Percent Effect [9]: 4.3%
Percent Effect [10]: 3.9%
Percent Effect [11]: -9.63%

Fc1ccc(OCCCN2CCOC(Cn3cncn3)C2)cc1 (stereo unspecified)
Percent Effect [1]: -1.31%
Percent Effect [2]: -3.8%
Percent Effect [3]: 6.98%
Percent Effect [4]: 5.51%
Percent Effect [5]: 3.79%
Percent Effect [6]: -3.23%
Percent Effect [7]: 3.43%
Percent Effect [8]: 2.48%
Percent Effect [9]: 0%
Percent Effect [10]: 2.53%
Percent Effect [11]: -15.5%

CN(CCO)C[C@@H]1CN(C(=O)c2c(F)cccc2Cl)C[C@@H]1CO
Percent Effect [1]: -3.86%
Percent Effect [2]: 0%
Percent Effect [3]: 1.2%
Percent Effect [4]: 6%
Percent Effect [5]: -2.06%
Percent Effect [6]: 2.76%
Percent Effect [7]: 15.6%
Percent Effect [8]: 9.06%
Percent Effect [9]: 3.23%
Percent Effect [10]: 3.7%
Percent Effect [11]: -2.59%

CC(C)c1ncncc1C(=O)N1CCCN(Cc2cccs2)CC1
Percent Effect [1]: -1.81%
Percent Effect [2]: 16.2%
Percent Effect [3]: -2.92%
Percent Effect [4]: -2.71%
Percent Effect [5]: 8.08%
Percent Effect [6]: -6.47%
Percent Effect [7]: 6.46%
Percent Effect [8]: 5.27%
Percent Effect [9]: 6.93%
Percent Effect [10]: 18.3%
Percent Effect [11]: -5.18%

CN(C)CCn1c(=O)oc2ccc(NC(=O)CC(C)(C)C)cc21
Percent Effect [1]: -5.92%
Percent Effect [2]: 16%
Percent Effect [3]: -6.21%
Percent Effect [4]: 19.3%
Percent Effect [5]: 4.38%
Percent Effect [6]: 14.1%
Percent Effect [7]: 7.67%
Percent Effect [8]: 5.54%
Percent Effect [9]: 10.4%
Percent Effect [10]: 23.5%
Percent Effect [11]: 1.52%

Cn1cc(NS(=O)(=O)c2ccc(OC(F)(F)F)cc2)ccc1=O
Percent Effect [1]: -4.62%
Percent Effect [2]: 7.59%
Percent Effect [3]: -136%
Percent Effect [4]: -4.96%
Percent Effect [5]: -9.73%
Percent Effect [6]: -1.9%
Percent Effect [7]: 0.246%
Percent Effect [8]: 62.5%
Percent Effect [9]: 0.493%
Percent Effect [10]: 8.86%
Percent Effect [11]: -4.48%

CC(=O)NCC(=O)N1CCC2(CC1)CN(c1cccnc1)C(=O)CO2
Percent Effect [1]: -1.82%
Percent Effect [2]: 13.5%
Percent Effect [3]: -3.23%
Percent Effect [4]: -10.1%
Percent Effect [5]: -3.42%
Percent Effect [6]: 2.87%
Percent Effect [7]: 26.2%
Percent Effect [8]: -0.0812%
Percent Effect [9]: -1.08%
Percent Effect [10]: 10.3%
Percent Effect [11]: 0.305%
